# Compound activity: PubChem, Broad Institute
# A selection follows.
# aSyn UTR act: Activators working through SNCA 5'UTR binding (MLPCN); alpha-synuclein 5'UTR reporter, activators screen; activity score, % (tested at 7.5 µM), hits read low; actives 7.1% (n = 300,000); AID 1814; in the data active means activity score below about -60%
# * marks the source's active call; other numbers are inactive results.
SMILES,aSyn UTR act
O=C(c1ccc(S(=O)(=O)c2ccccc2Cl)c([N+](=O)[O-])c1)N1CCCCCC1,-97.9*
Cc1cccc(-n2cnc3cc(C(=O)N4CCCCC4)ccc32)c1,-74.0*
COc1ccccc1-n1cc([C@@H]2C[C@H]3CN(c4ccccc4)C(=O)[C@]34CCCN24)cn1,-361.9*
CCOC(=O)/C(C#N)=C/Nc1ccccc1OC,-121.7*
Cc1cc(-c2n[nH]c(=S)o2)c(C)n1-c1ccccc1,-144.3*
CC(=O)Nc1cc[n+](C(C)C(=O)c2ccc(Cl)cc2)cc1 (stereo not given),51.4
COC(=O)Cc1ccc(NC(=S)Nc2ccccn2)cc1,-62.7*
COc1ccc(C(=O)Nn2c(SCC(=O)NCc3ccco3)nc3ccccc3c2=O)cc1,81.4
COc1cc(/C=C(/C(=O)c2cccs2)c2nc3ccccc3[nH]2)ccc1O,-86.0*
Cc1ccc(-c2onc3ccc(Cl)cc23)cc1,-63.5*
O=C(c1ccc(Cl)cc1)c1cnc(Nc2ccccc2Cl)s1,-156.3*
CSc1nsc(SCC(=O)Nc2ccc(F)cc2F)n1,-100.8*
Cc1ccnc(NC(=O)c2sc3ccccc3c2Cl)c1,78.2
COC(=O)/C(=C\C(=O)c1ccccc1)Nc1ccc(OC)cc1,-93.0*
Cc1ccccc1OCc1nc(-c2ccc(NC(=O)c3ccc4c(c3)OCO4)cc2)no1,-108.6*
Cc1ccc(NC(=O)c2oc3ccccc3c2NC(=O)C2CCCO2)cc1C (stereo not given),-168.8*
O=C(Nc1ncccc1O)c1ccc2c(c1)OCCO2,-222.2*
COc1ccc(C2(C)NC(=O)N(CC(=O)Nc3ccc(-c4nc5ccc(C)cc5s4)cc3)C2=O)cc1 (stereo not given),-191.4*
Nc1cc(-c2nc3ncccc3o2)ccc1Cl,-273.5*
O=C(Nc1nc(-c2ccccn2)cs1)C1CC1,-110.7*
CS(=O)(=O)Nc1ccc(C(=O)NCCc2ccccc2)cc1,-124.8*
O=C(Nc1cc2cc([N+](=O)[O-])ccc2oc1=O)c1cccs1,-75.9*
COc1ccc(/C=C/c2nc(-c3ccccc3O)n[nH]2)cc1,-74.4*
O=C(N/N=C/C(Br)=C/c1ccccc1)c1ccccc1F,-201.1*
CC1CCC(NC(=O)CCNC(=O)c2ccc(Br)cc2)CC1 (stereo not given),-70.6*
SMILES,aSyn UTR act
O=C1C(Cl)=C(Nc2ccc3cn[nH]c3c2)C(=O)c2ccccc21,100.2
COc1ccc(-c2oc3ccc(N4CCOCC4)cc3c2C#Cc2ccc(N)cc2)cc1,-91.6*
COc1ccc2nc(NC(=O)Nc3cccc4ccccc34)sc2c1,-103.3*
O=C(CSc1nnc(-c2ccc(Cl)cc2)o1)N1CCOCC1,-153.6*
CC(C)NC(=O)c1ccc2c3n(nc2c1)-c1ccc(Cl)cc1CO3,-176.0*
CCCS(=O)(=O)NCc1cn2c(C)csc2n1,-112.3*
O=C(NNC(=O)c1cccc2ccccc12)c1ccc2c(c1)OCO2,-93.8*
CN(Cc1ccsc1)C(=O)Cn1cc(Br)ccc1=O,-97.4*
O=C(Cc1cccs1)Nc1ccc(-c2nc3ccccc3[nH]2)cc1,-263.4*
CC(C)(C)C(=O)Nc1ccc2oc(-c3cc(F)c(F)cc3Cl)nc2c1,-251.9*
Fc1ccc(-c2ccc(CNCc3ccccn3)o2)cc1,-91.2*
O=C(N/N=C/C(Br)=C/c1ccccc1)c1cccs1,-365.7*
O=C(O)c1cc(O)c2c(c1)C(=O)c1cc(O)cc(O)c1C2=O,-80.5*
Cc1ccc(S(=O)(=O)N/N=C2/CC(c3ccccc3)Oc3ccccc32)cc1[N+](=O)[O-] (stereo not given),-106.4*
CCOC(=O)c1c(-c2ccc(-c3ccccc3)cc2)csc1NC(=O)CNCCN(C)C,100.6
COc1ccc(Nc2c(-c3ccco3)nc3ccc(C)cn23)cc1,-88.7*
Fc1ccccc1/C=N/n1cc(-c2ccccc2)[nH]c1=S,-84.9*
CC(=O)c1ccc(NC(=O)c2ccc(C)c(Br)c2)cc1,-125.5*
N#Cc1ccccc1COc1ccc(/C=C/C(=O)O)cc1,71.0
O=[N+]([O-])c1ccc(N=Nc2ncc[nH]2)cc1,-95.6*
Cn1ncc2cc(NC(=S)NC(=O)c3ccccc3)ccc21,-201.1*
CC(=O)Nc1nc(-c2ccc3c(c2)CCN3S(C)(=O)=O)cs1,-207.0*
O=C(NCc1cccnc1)c1cc(-c2ccccc2)on1,-88.7*
COC(=O)c1c(C)[nH]c(C(=O)/C=C/c2ccccc2F)c1C,-244.6*
O=C(NNC(=S)Nc1ccc(Cl)c(Cl)c1)c1ccccn1,68.0
SMILES,aSyn UTR act
CC(=O)Nc1nc2cccc([N+](=O)[O-])c2s1,-67.8*
CCCCCOc1ccc(/C=C/c2c([N+](=O)[O-])c(=O)n(C)c(=O)n2C)cc1,-174.9*
COc1cccc(Nc2ccc(C(=O)O)cc2N)c1,-118.0*
CC(C)(C)c1ccc(OCc2ccc(C(=O)NN)o2)cc1,-106.9*
COc1cccc(-c2csc(NC(=O)Nc3ccccc3)n2)c1,-165.6*
O=C1OC(c2ccccc2)=C/C1=C\N1CCOCC1,-66.9*
CC1CCc2c(sc3ncnc(NS(=O)(=O)c4cccs4)c23)C1 (stereo not given),-100.8*
Cc1cccc(C)c1OCc1cc(C(=O)N2CC3C[C@@H]4CC2C[C@H](C3)C4)no1,-117.3*
COc1ccc(CNc2ncc(-c3ccc(F)cc3)n2C)c2ccccc12,65.1
COc1ccc(NC(=O)c2cc3ccccc3o2)cc1OC,-149.7*
O=C(NCCCn1ccnc1)c1cc(-c2cccs2)on1,-293.7*
O=c1[nH]c2ccccc2nc1-c1ccc(Cl)cc1,-72.4*
NNc1ccc(Cl)c(C(=O)O)c1,-180.0*
COc1ccccc1-c1nnc2sc(-c3ccc(N(C)C)cc3)nn12,98.6
Clc1ccc(-c2nnc(-c3ccccc3)c(N3CCSCC3)n2)cc1,-62.4*
O=C1c2cccc3cc([N+](=O)[O-])cc(c23)C(=O)N1CCN1CCCC1,97.8
Cc1cccc(C)c1N=C1SC(CC(=O)Nc2c(C)cccc2C)C(=O)N1CCc1ccccn1 (stereo not given),67.2
CC(=O)Nc1ccc2nc(NC(=O)c3ccco3)sc2c1,-96.3*
O=C(c1ccco1)N1CCCN(Cc2cn[nH]c2-c2ccc(-c3ccccc3)cc2)CC1,-95.3*
Fc1ccc(F)c(C2=NNC(=NCC3CCCO3)SC2)c1 (stereo not given),-117.8*
O=C(/C=C\c1ccco1)NC(=S)Nc1ccccc1O,-74.3*
Cc1c(C)c2ccc(OCC(=O)Nc3nccs3)cc2oc1=O,66.2
Cn1c(N/N=C/c2c[nH]c3ccccc23)nc2ccccc21,-126.4*
COc1ccc(C)cc1NS(=O)(=O)c1ccc(-c2cnc(C3CC3)o2)cc1,102.2
O=C(CSc1ccccn1)Nc1ccc2ccccc2c1,-158.6*
SMILES,aSyn UTR act
Cc1cccc2sc(N(CCCN(C)C)C(=O)CCc3ccccc3)nc12,62.2
CCC1CCCCN1C(=O)CCCc1ccccc1 (stereo not given),-105.4*
COc1ccc(-c2cn3c(C)c(C(=O)NC(C)C)sc3n2)cc1,-77.8*
COc1cc(C(=O)Oc2ccccc2/C=N/NC(=O)c2ccc(C)c(Cl)c2)cc(OC)c1OC,84.3
COC(=O)C1CCN(C(=O)CCCOc2ccccc2)CC1,-83.2*
CCOc1c(Cl)cc(C(=O)Nc2cccc(C(=O)O)c2)cc1Cl,-80.1*
CCC(C)NC(=O)c1cc(Cl)c(NC(=O)C2=C(C)OCCS2)cc1OC (stereo not given),-62.5*
C/C(=N\Nc1ccc([N+](=O)[O-])cc1)c1ccc2c(c1)OCO2,-118.5*
Cc1nc2ccc(NC(=O)c3sccc3C)cc2s1,-163.7*
N/C(=N\OC(=O)c1cc([N+](=O)[O-])ccc1Cl)c1ccccn1,-82.4*
C=CCn1c(O)c(C=Nc2ccccc2)sc1=S,-106.8*
Cn1sc(NC(=O)c2ccc(Cl)cc2)nc1=O,-115.1*
